# Source: PubChem (National Center for Advancing Translational Sciences (NCATS))
# Rango-impB inh: inhibitors of Rango-importin beta complex formation; 0.031% of 340,000 active; AID 540263; Rango CFP/YFP FRET sensor + importin beta, 45 min; Potency, µM (titrated, usually from 92.2 µM), for the others: at the top dose inhibition of complex formation;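 note: potency is the fitted concentration of half-maximal effect; 0% = DMSO wells and 100% = buffer wells lacking importin beta; nearly all actives have a fitted effect of over 15% in size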
#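 FRET biosensor (snurportin 1 IBB flanked by EYFP and cerulean), 50 nM, with compound 5 min, then 0.125 microM importin beta in PBS, 1 mM DTT, 0.02% Tween-20, 0.1% BSA. CFP/YFP ratio read after 45 min at room temperature; pre-read flags interference.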
# ClpP mod: qHTS Assay for Activators of ClpP; 1.9% of 340,000 active; Potency, µM (titrated, usually from 57.5 µM), inactives show top-dose activity change, negative = active; purified B. subtilis ClpP, FRET peptide cleavage, 20 min; active = well fitted falling curve with a large enough effect; inconclusive = small, poorly fitted or top-dose-only effect; inactive = no such curve, though single readings can be large or run the other way; note: potency is the fitted concentration of half-maximal effect; the source files actives as falling curves though it sought activators and does not explain the sign; nearly all actives have a fitted effect of over 65% in size
# Target sequence (P80244 whole entry, looked up): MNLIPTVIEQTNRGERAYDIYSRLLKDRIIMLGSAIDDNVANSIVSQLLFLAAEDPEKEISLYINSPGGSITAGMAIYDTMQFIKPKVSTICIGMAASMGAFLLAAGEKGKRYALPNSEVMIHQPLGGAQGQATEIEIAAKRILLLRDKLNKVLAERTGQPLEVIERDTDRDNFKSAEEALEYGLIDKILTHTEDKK
#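 Buffer: 100 mM Tris/HCl pH8, 100 mM KCl, 0.05% low protease BSA, 2.5% glycerol, 0.01% Tween-20. ClpP 10 microg/mL final; 20 min RT; delta FRET normalized to ADEP and DMSO controls.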
# MBNL1-CUG inh: inhibitors of human MBNL1 binding to CUG repeat RNA. Q9NR56. TR-FRET MBNL1-His/biotin-(CUG)12 binding, 665/545 ratio. Potency, µM (doses to about 57.5 µM), for the others: at the top dose activity change, negative = inhibition, most hits filed as inhibitors. 0.036% of 280,000 active; active = well fitted inhibition curve with a large enough effect in the signal ratio, with a control signal flat, not every such curve was filed as active; inconclusive = small, poorly fitted or top-dose-only effect, or effect the other way, or a change in a side signal; inactive = no such curve, though single readings can be large or run the other way; the % refers to the signal ratio; note: potency is the fitted concentration of half-maximal effect; % is set by controls: 0 for no effect and ±100 for the full control effect
#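 Compound titration spanned 92 nM–58 uM against the MBNL1-His/biotin-(CUG)12 complex. After 60 min at room temperature with 5 nM streptavidin-XL665 and 0.055 ng/ul terbium anti-His, ratiometric 665/545 nm emission (Ex 340 nm) normalized to controls.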
# Rango dissoc inh: inhibition of RanGTP-driven Rango-importin beta dissociation | O95149+P62826 | Biochemical FRET Rango-importin beta, RanGTP-induced dissociation | Potency, µM (doses to about 46.1 µM), without a hit: top-dose activity change, negative = inhibition | 0.071% of 340,000 active; note: potency is the fitted concentration of half-maximal effect; % of control where 0% means no effect; nearly all actives have a fitted effect of over 45% in size
#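 Compounds preincubate 5 min with complex of recombinant Rango and importin beta in PBS with 1 mM DTT. Ran (0.6 uM) loaded with 2 mM GTP plus 0.2 uM RCC1 starts dissociation; FRET is recorded 45 min later.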
# CBFb-RUNX1 inh: inhibitors of human CBF-beta and RUNX1 interaction. AlphaScreen CBFb-His/RUNX1-biotin binding, biochemical. Potency, µM (series often up to 59.8 µM), for the others: top-dose activity, negative = inhibition, hits mostly inhibitors. AID 1477. 230,000 tested, under 10 active. Q01196+Q13951; active = well fitted curve in the direction sought with a large enough effect; inconclusive = small, poorly fitted or top-dose-only effect, or effect the other way, or another doubt; inactive = no such curve, though single readings can be large or run the other way; note: % of control where 0% means no effect
#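 CBF-beta (His) and RUNX1 (biotin), 30 nM each; 20 min preassociation; + compound, 15 min; + beads 50 ng each (Ni, streptavidin), 90 min; RT; AlphaScreen read.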
# Starred values were filed as active, the others as inactive; ? = inconclusive; nt = no result shown; ! = not active in a repeat; [ ] = another dose, or the depositor's remark. Many of the other results were omitted from the sample, so hits are more common in it than they were. Unless noted, calls come from the whole dose curve.
SMILES,Rango-impB inh,ClpP mod,MBNL1-CUG inh,Rango dissoc inh,CBFb-RUNX1 inh
Cc1ccc(S(=O)(=O)c2nnn3c2nc(Nc2cccc(C)c2)c2ccccc23)cc1,-4%,-15%,-1%,-6%,-3%
Cc1ccc(-c2cc(-c3ccc4c(c3)OCO4)c(C#N)c(N)n2)o1,?,35µM*,?,-15%,12%
CCOC(=O)c1ccc(-n2c(CCC(=O)O)ccc2-c2ccccc2)cc1O,nt,-2%,nt,nt,nt
Cc1nc2c([nH]1)C1(CCN(Cc3ccccc3)CC1)C(C#N)=C(N)O2,?,16µM*,16%,?,3%
Cc1cc(C)c2c(n1)sc1c(O)cc(=O)[nH]c12,1%,32µM*,10%,-5%,-7%
O=C(NCc1ccco1)c1cc2ccc(O)cc2oc1=O,?,-1%,?,?,-14%
CN(CC(=O)Nc1cccc(F)c1)C(=O)c1cc(-c2ccccc2)nc2ccccc12,1%,-3%,nt,-4%,nt
COc1cc2[nH]c(=O)n(Cc3ccc(C(=O)NCCCN4CCN(C)CC4)cc3)c(=O)c2cc1OC,-2%,25µM*,-7%,-16%,1%
CC(C)Oc1ccc(S(=O)(=O)N2CCOCC2)cc1NC(=O)Cc1ccsc1,0%,-1%,nt,10%,nt
COc1cc(OC)c(C2C3=C(CCCC3=O)Nc3nc4ccccc4n32)cc1OC (stereo unspecified),0%,25µM*,8%,-4%,9%
CCNC(=O)c1ccc(CSc2nc3cccnc3n2Cc2ccc(OC)cc2)cc1,nt,4%,nt,nt,nt
CCCCn1c(=O)[nH]c(=O)c2c1nc(-c1ccc(-c3ccccc3Br)o1)n2CCOC,-5%,32µM*,8%,1%,2%
COc1ccc(CNC(=O)/C=C/c2cc3c(cc2Br)OCO3)cc1,0%,25µM*,-8%,13%,6%
COc1ccc(CCNc2ncnc3c2cnn3-c2ccc(C)c(Cl)c2)cc1,nt,-14%,nt,nt,nt
CCC(C)C(=O)Nc1nnc(-c2cccs2)s1 (stereo unspecified),0%,32µM*,19%,-8%,-1%
Cc1ccc(S(=O)(=O)c2cn(C)c3cc(N4CCN(C)CC4)c(F)cc3c2=O)cc1,6%,25µM*!,-3%,-10%,nt
COC(=O)c1cccc(NC(=O)c2nsc3ccccc23)c1,nt,5%,nt,nt,nt
Cc1ccc(N2CCN(C(=O)c3cnc(N4CCCCC4)c4ccccc34)CC2)c(C)c1,nt,35µM*,nt,nt,nt
O=C(Cn1ncc2c3ccccc3n(Cc3cccc(Cl)c3)c2c1=O)NC1CCCCCC1,nt,1%,nt,nt,nt
Cc1ccc(CN2CCCN(Cc3c(F)cccc3Cl)S2(=O)=O)cc1,4%,nt,-5%,24%,nt
COC(=O)C[C@H]1c2ccccc2[C@H]2C(=C[C@@H](C)[C@H]3C(=O)N(O)C(=O)[C@H]32)N1C(=O)OC,nt,nt,nt,nt,-1%[13.1 µM]
CN(c1cccc(F)c1)c1cc2c(c3c1ccn3C)C1CCC2C1 (stereo unspecified),nt,8.9µM*,nt,nt,nt
O=C(CSc1nnc2n1CCCN2)c1ccc(Cl)cc1,3%,14µM*,3%,11%,1%
COc1ccc(CNC(=O)CN2C(=O)COc3ccc(S(=O)(=O)N4CCCCCC4)cc32)cc1,nt,-1%,nt,nt,nt
COc1ccccc1-c1nc(C#N)c(N2CCN(c3ccccc3)CC2)o1,-2%,28µM*,-7%,3%,?
CCC(C)Nc1nc(C)nc2c1oc1ccccc12 (stereo unspecified),3%,-9%,1%,-2%,1%
COCc1cc(C)nc(N2CCN(c3ccccc3)CC2)c1C#N,-5%,-10%,2%,17%,9%
CC(=O)Nc1ccc(-c2cc3ccccc3o2)cc1,1%,14µM*,-1%,6%,-1%
CCc1ccccc1NC(=O)c1sc2nc(C)cc(C)c2c1N,?,32µM*,53%,-20%,nt
O=C(CSc1nc(C2CC2)nc2ccccc12)N1c2ccccc2Sc2ccccc21,?,13µM*,-4%,34%,0%
